Bioassay records deposited in PubChem by National Center for Advancing Translational Sciences (NCATS).
HCMV antiviral: qHTS Assay for inhibitors of the human cytomegalovirus (HCMV); HFF cells, HCMV-luciferase reporter, 72 h; active compounds read low; hit rate 4.5% among 410,000; activity change, negative = inhibition, % at 57.5 µM; in the data active = activity change below about -60%; inconclusive = no clear call, values can overlap the other calls; inactive = above about -39%
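Cell-based, HFFs, 1000 cells/well, 16 h 37C; cpds in DMSO + HCMV-luc, MOI 1 PFU/cell; 72 h 37C; OneGlo luminescence after 5 min RT; norm. to buffer vs Salinomycin 10uM.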
FMDV antiviral: High Throughput Screening for Foot and Mouth Disease Virus Antivirals | FMDV antiviral cell-based qHTS | Potency, µM (top dose mostly 57.9 µM), without a hit: at the highest dose activity change, negative = inhibition, most hits filed as inhibitors | hit rate 1.2% among 410,000; calls by dose curve; tested in HEK293T cells; also: read-out not given here; potency is read from the fitted curve at half-maximal effect; nearly all actives have a fitted effect of over 45% in size
Vaccinia Venus: qHTS for Stage-Specific Inhibitors of Vaccinia Orthopoxvirus: Venus Reporter Primary qHTS. Vaccinia virus Venus reporter expression, fluorescence. Potency, µM (titrated, usually from 36.5 µM), for inactives: at the top dose activity change, negative = inhibition, hits mostly inhibitors. hit rate 0.46% among 330,000; calls by dose curve; tested in A549 cells; also: potency is read from the fitted curve at half-maximal effect; nearly all actives have a fitted effect of over 30% in size
Sm TGR inh: qHTS Assay for the Inhibitors of Schistosoma Mansoni Peroxiredoxins. Schistosoma mansoni thioredoxin glutathione reductase (TGR), Q962Y6. hit rate 3% among 360,000. purified TGR, DTNB reduction, TNB absorbance 405 nm. Potency, µM (highest dose often 114 µM), for inactives: at the top dose activity change, negative = inhibition, actives largely listed as inhibitors; also: potency is read from the fitted curve at half-maximal effect; nearly all actives have a fitted effect of over 60% in size
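Kinetic colorimetric format: TGR-catalysed, NADPH-driven DTNB reduction monitored via TNB absorbance. Enzyme dispensed at 20 nM; compound exposure 15 min at room temperature before reaction start.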
HCV inh: qHTS Assay for Inhibitors of Hepatitis C Virus (HCV); Huh7.5.1 HCVcc-Cre infection, luciferase reporter, 44 h; Potency, µM (titrated, usually from 41.8 µM), for inactives: at the highest dose activity change, negative = inhibition, hits mostly inhibitors; hit rate 3.4% among 340,000; AID 651820, 2012; also: potency is read from the fitted curve at half-maximal effect
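Antiviral activity was scored by luciferase reporter output from cells infected with HCVcc-Cre (~0.5 moi) in presence of compound, 44 h infection period, cells seeded 1,000/well 4 h prior.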
VACV mCherry inh: qHTS for Stage-Specific Inhibitors of Vaccinia Orthopoxvirus: mCherry Reporter Primary qHTS | Vaccinia virus mCherry reporter infection, fluorescence | Potency, µM (series often up to 36.5 µM), for inactives: at the top dose activity change, negative = inhibition, hits mostly inhibitors | hit rate 0.63% among 310,000; calls by dose curve; tested in A549 cells; also: potency is read from the fitted curve at half-maximal effect; nearly all actives have a fitted effect of over 35% in size
The depositor's hits bear a star; i = inactive; ? = inconclusive; · = not tested or not shown; [ ] = remark or other dose. Only some compounds are listed: those with a hit (about 9.3% of all), similar ones and a draw of the others. Unless noted, calls follow the shape of the dose curve; as a rule, active = well fitted curve in the direction sought with a large enough effect; inconclusive = small, poorly fitted or top-dose-only effect, or another doubt; inactive = no such curve, though single readings can be large; an effect the other way counts as inactive or inconclusive. % is scaled to controls: 0 for no effect and ±100 for the full control effect.

SMILES	HCMV antiviral	FMDV antiviral	Vaccinia Venus	Sm TGR inh	HCV inh	VACV mCherry inh
COc1ccccc1CN(Cc1nc2ccccc2c(=O)[nH]1)S(=O)(=O)c1ccc(C)cc1	-99*	·	-7%	-15%	-18%	-27%
CCCC1=Nc2cc(C(=O)NC3CCCC3)ccc2Sc2ccc(C)cc21	-79*	-15%	-22%[7.34 µM]	1%	·	-27%[7.34 µM]
CC(C)NC(=S)NC(=O)c1ccc(-c2ccccc2)cc1	-81*	-25%	-16%	?	14µM*	-24%
CCCNC(=O)N[C@H]1C=C[C@H](CC(=O)OC)O[C@@H]1CO	-2	-3%	3%	·	·	0%
COc1ccc(NC(=O)CN2C(=O)C(C)N=C(c3ccccc3F)c3cc(Cl)ccc32)c(OC)c1 (stereo not given)	?	-25%	-8%	5%	·	-2%
N#Cc1c(Cl)nsc1NN	-104*	10%	-6%	-29%	-4%	-24%
Cc1ccc(C)n1-c1cccc(C(=O)O)c1	·	·	·	8.9µM*	-12%	·
COc1ccc(S(=O)(=O)N2CCOC2CNC(=O)C(=O)NCCN(C)C)cc1 (stereo not given)	-36	5%	-10%	-1%	5%	-1%
CC(C)(C)c1ccc(-c2cc(-c3ccccc3O)[nH]n2)cc1	-95*	-47%	?	-21%	?	-26%
Cc1cccc(-n2c3nc(=O)[nH]c(=O)c-3cc3cc([N+](=O)[O-])ccc32)c1	-66*	35µM*	?	-16%	6%	?
COc1ccc(S(=O)(=O)N2CCC(c3ccncc3)CC2)cc1Cl	-30	-24%	-14%	5%	·	-20%
COc1cc(NC(=O)N(Cc2ccco2)C2CCN(C(C)=O)CC2)cc(OC)c1OC	-25	-13%	-5%	12%	·	-14%
C[C@H]1CCC[C@H](O)CCCCCc2cc(O)cc(O)c2C(=O)O1	-98*	11µM*	?	6%	-83%	-23%
CC(C)(C)Cc1c(-c2ccc(Cl)cc2)nc2ccc(Br)cn12	-16	-1%	-6%	·	·	-12%
O=C(CCNS(=O)(=O)c1ccc(Br)cc1)NC1CCN(Cc2ccccc2)CC1	-17	?	-26%	3%	?	-10%
O=S(=O)(NCc1ccccc1Cl)c1ccc(-c2cnc(C3CC3)o2)cc1	-19	-6%	-20%	8%	·	-25%
Cc1ccc(CN2CCOc3ccc(CN4CCC(O)(c5cccnc5)CC4)cc3C2)cc1C	·	?	?	·	·	-22%
Cc1ccc(S(=O)(=O)c2nnn3c2nc(NC2CCCCC2)c2sccc23)cc1C	-92*	-10%	?	11%	·	?
Cc1nc2ccccc2nc(C)c1=NOCC(=O)N(c1ccccc1)C(C)C	-5	6%	-16%	2%	-1%	-33%
OC1(c2ccc(Cl)cc2)CCN(Cc2cn[nH]c2-c2ccccc2)CC1	?	-11%	1%	18%	?	-12%
O=C(Nc1ccc(Cl)c(Cl)c1)Nc1nnc(CSc2ccccc2)s1	-99*	?	-24%	7%	?	-19%
COCCn1c(SCC(=O)Nc2ccccc2OC)nc2c(oc3ccccc32)c1=O	-63*	?	·	5%	?	·
CCC(=O)N1c2ccc(S(=O)(=O)CCC(=O)Nc3ccc(OC)cc3OC)cc2CC1C (stereo not given)	?	-11%	-10%	0%	3%	-8%
COc1cccc(/C=N/Nc2ncnc(N)c2[N+](=O)[O-])c1OC	·	-40%	·	-11%	-12%	·
CCOC(=O)C1CCN(C(=O)c2ccccc2NC(=O)c2ccc(Br)cc2)CC1	2	50%	-10%	1%	21%	-8%
SMILES	HCMV antiviral	FMDV antiviral	Vaccinia Venus	Sm TGR inh	HCV inh	VACV mCherry inh
COc1cc(CNn2nnnc2N)cc(Br)c1OCc1c(Cl)cccc1Cl	-70*	?	·	-3%	13µM*	·
COc1ccc(N2CCN(c3ncnc4c3nc3n4CCCCC3)CC2)cc1	-27	11µM*	?	-12%	·	?
Cc1cccc(C)c1NC(=O)CSc1nnc(-c2ccoc2C)n1CCc1ccccc1	17	-10%	-6%	9%	1%	-3%
Cc1cc(C(=O)N2CCCC(N3CCN(c4cccc(C(F)(F)F)c4)CC3)C2)c(C)o1 (stereo not given)	46	-25%	·	?	13µM*	·
O=C(Cn1cc(SCc2cccc(C(F)(F)F)c2)c2ccccc21)N1CCCCCC1	36	-3%	-9%	2%	·	-13%
COc1ccc(-c2nc3ccc(Br)cn3c2Cc2cccc(Cl)c2)cc1OC	?	-15%	5%	·	·	15%
Cc1nn(C)c(C)c1NC(=O)COc1ccc(Cl)cc1	0	?	·	6%	11µM*	·
COc1cc(O)c(C(=O)O)c(-c2cc(O)c(O)cc2C)c1	-6	-17%	-7%	0.16µM*	4%	i
COc1ccc(-c2[nH]ncc2[C@@H]2C[C@H]3CN(Cc4ccccc4C)C(=O)[C@]34CCCN24)cc1	-71*	14%	·	-1%[57.1 µM]	?	·
O=C(CSc1ccc(-c2ccco2)nn1)NCc1ccccc1	19	-15%	-2%	35µM*	-5%	-17%
COc1ccccc1N1CCN(C(=O)c2ccoc2C)CC1	1	13%	-6%	45µM*	8%	·
Cc1cc(=O)[nH]c(N/N=C/c2ccc(OC(=O)c3cccnc3)cc2)n1	-65*	-3%	-21%	-4%	-2%	-8%
CCOC(=O)c1cc(-c2ccccc2)n(CCCC(=O)Nc2ccc(CC)cc2)c1C	?	?	?	-1%	·	?
N/C(COc1cc(Cl)cc(Cl)c1)=N\O	-65*	-11%	-7%	4%	5%	-9%
CC(C)(C)Cc1c(-c2ccc(F)cc2)nc2ccc(Br)cn12	-76*	-28%	-15%	·	·	-16%
C/C(=N\NC(=O)c1cc(O)ccc1O)c1cccc(NC(=O)c2cccc(Cl)c2)c1	32	22%	·	63µM*	-14%	·
CC(=O)c1ccc(NC(=O)c2ccc3nc(-c4ccco4)c(-c4ccco4)nc3c2)cc1	·	?	-18%	0.79µM*	?	-4%
OC(COCC(F)(F)C(F)(F)C(F)(F)C(F)F)Cn1c2ccc(Cl)cc2c2cc(Cl)ccc21 (stereo not given)	·	?	11µM*	-6%	3.2µM*	?
CN(Cc1ccccc1Cl)C(=O)c1cnccc1C(F)(F)F	-3	-9%	-11%	?	-16%	i
Cc1onc(-c2c(Cl)cccc2Cl)c1C(=O)NNc1ccccc1	-10	-11%	-16%	50µM*	3%	i
COc1cc2c(NC3CCN(C)CC3)nc(N3CCCN(C)CC3)nc2cc1OCCCC(C)C	·	·	13µM*	·	·	?
CCOC(=O)c1oc2ccc(Br)cc2c1COC(=O)C1=COCCO1	-24	-1%	8%	-3%	25µM*	-10%
Cc1csc(N/N=C/c2ccccn2)n1	-103*	?	?	-30%	?	?
